The structures appear in SMILES notation. Where “and” joins values, the source holds several entries; their conditions need not be identical. Identical values can stand only once. The whole screen tested about 400,000 compounds, of which about 3,700 (0.93%) were called active. Not shown: some 3% with an inconclusive outcome. The sample holds actives, similar compounds and a random draw of the others, so the mix is not that of the screen. Calls come from the whole dose curve; as a rule, active = well fitted inhibition curve with a large enough effect; inconclusive = small, poorly fitted or top-dose-only effect, or another doubt; inactive = no such curve, though single readings can be large or run the other way. Some compounds were tested as several samples or in several runs, with calls that do not always agree.
% is set by controls: 0 for no effect and ±100 for the full control effect; potency is the fitted concentration of half-maximal effect.

For the experiment, the target named is Vitamin D3 receptor (Homo sapiens) (UniProt P11473). Description: Inhibitors of the vitamin D receptor (VDR): qHTS. The note with it: VDR-SRC2-3 peptide fluorescence polarization, 2 h; max response, negative = inhibition: hits give low values. The method in brief: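 Fluorescence polarization assay measuring small-molecule disruption of VDR binding to the coregulator peptide SRC2-3. Compounds were pin-transferred (23 nl) into the reagent mix and incubated 2 h at room temperature before reading.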
Vitamin D3 receptor (Homo sapiens), sequence (P11473 whole entry, looked up): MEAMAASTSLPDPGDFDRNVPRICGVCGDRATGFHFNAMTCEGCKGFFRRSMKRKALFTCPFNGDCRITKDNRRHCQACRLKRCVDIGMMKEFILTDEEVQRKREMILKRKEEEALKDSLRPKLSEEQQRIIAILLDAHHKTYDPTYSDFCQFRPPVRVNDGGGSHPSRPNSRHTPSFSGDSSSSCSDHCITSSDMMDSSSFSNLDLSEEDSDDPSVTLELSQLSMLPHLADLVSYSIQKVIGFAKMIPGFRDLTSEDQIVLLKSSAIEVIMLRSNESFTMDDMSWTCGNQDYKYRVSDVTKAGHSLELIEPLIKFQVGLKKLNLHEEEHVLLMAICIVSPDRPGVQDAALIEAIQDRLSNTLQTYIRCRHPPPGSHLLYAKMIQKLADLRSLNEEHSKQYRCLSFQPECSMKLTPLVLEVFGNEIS
In the case of `COc1cccc(C(=O)NCCS(=O)(=O)NCC2CCCO2)c1` (centres undefined), the max response, negative = inhibition is -19.7% (inactive).

As for `COc1cc(Cl)c(C)cc1NC(=O)CCc1nc2cccnc2n1Cc1cccs1`, the max response, negative = inhibition is 3.57% (inactive).

In the case of `Cc1cccc(NC(=O)Cn2nc(-c3ccc(Cl)cc3)c3ccccc3c2=O)c1`, the max response, negative = inhibition was 4.43% (inactive).

As for `O=c1cc2nc(-c3ccccc3)nc(SCCOc3ccc(Cl)cc3)n2[nH]1`, the max response, negative = inhibition is 11.1% (inactive).

Take `O=C1c2ccccc2C(=O)N1c1ccc(S(=O)(=O)N2CCOCC2)c2ccccc12`: the max response, negative = inhibition is -4.23% (inactive).

For `COC(=O)c1sc(N2CCN(Cc3ccccc3)CC2)nc1N`, the max response, negative = inhibition is 1.38% (inactive).

With `O=C(NC(=S)Nc1ccccc1C(=O)O)c1ccc(-c2ccc(Br)cc2)o1`, the Potency was 70.8 µM (active).

Regarding `CCOC(=O)c1ccc(N2C(=O)c3n[nH]c(-c4ccco4)c3C2c2ccc(O)cc2)cc1` (centres undefined), the max response, negative = inhibition is -8.24% (inactive).

On to `COc1ccc(NC(=O)CSc2nc3ccccc3n2CC(=O)N2CCCCC2C)cc1` (centres undefined), for which the max response, negative = inhibition is -0.157% (inactive).

For `O=C(Nc1ccccc1)c1nnsc1S(=O)(=O)c1ccc(Cl)cc1`, the Potency is 25.1 µM (active).

`Cc1ccc(C)c(NC(=O)CSC2=Nc3ccccc3N=C(c3ccc(F)cc3)C2)c1`: the max response, negative = inhibition is 4.3% (inactive).

With `CCn1cc(C(=O)NCC2COc3ccccc3O2)c2cc(OC)c(OC)cc2c1=O` (centres undefined), the max response, negative = inhibition is -12.1% (inactive).

`CCc1ccc(NC(=O)c2cc(S(=O)(=O)N3CCCC(C)C3)cn2C)cc1` (centres undefined): the max response, negative = inhibition is 9.47% (inactive).

For the compound `CSc1ccccc1C(=O)NCc1ccccc1`, the max response, negative = inhibition is 10.4% (inactive).

On to `Cc1cccc(N2CCN(C(=O)Cn3ncc4c5ccccc5n(C)c4c3=O)CC2C)c1` (centres undefined), for which the max response, negative = inhibition was 4.17% (inactive).

As to `COc1cccc2c1cc1c(=O)n(CC(=O)N3CCN(c4cccc(Cl)c4)CC3)nc(C)n12`, the max response, negative = inhibition was -15.1% (inactive).

On to `CC1=C(c2ccc(C)c(C)c2)S(=O)(=O)NC1=NCc1ccccc1Cl`, for which the max response, negative = inhibition is 4.51% (inactive).

For `CC1(C)Cc2ccccc2-c2[nH]c(=S)[nH]c(=O)c21`, the max response, negative = inhibition is -2% (inactive).

For `NC(=O)CSc1oc(-c2cccs2)nc1S(=O)(=O)c1ccccc1`, the max response, negative = inhibition was 2.03% (inactive).

For the compound `O=S(=O)(Nc1cccc2cccnc12)c1cccc2cccnc12`, the max response, negative = inhibition was -4.84% (inactive).

For `COc1ccc(C2CC(=O)Nc3c2c(=O)nc2c(C)cccn32)cc1OC` (centres undefined), the max response, negative = inhibition is 12.4% (inactive).

Take `O=C(c1cccc(Br)c1)N1CCN(Cc2cc(=O)n3nc(-c4ccccc4)sc3n2)CC1`: the max response, negative = inhibition was 13% (inactive).

`COc1ccc(CCNC(=O)c2ccc(CSCc3ccc(C)cc3)o2)cc1OC`: the max response, negative = inhibition is 9.55% (inactive).

Take `CCCC(=O)Nc1ccc(NC(=O)c2sc3ccccc3c2Cl)cc1`: the max response, negative = inhibition was 1.71% (inactive).

In the case of `CSc1sc(C(=O)NC(=O)NCc2cccnc2)c(C)c1-c1ccon1`, the max response, negative = inhibition was 1.93% (inactive).

For the compound `O=c1cc(O)c(-c2cccc(C(F)(F)F)c2)c(Cl)[nH]1`, the max response, negative = inhibition is 13.8% (inactive).

As to `Oc1cc(O)c2c(c1)OC(c1ccc(O)c(O)c1)C(O)C2` (centres undefined), the Potency was 35.5 µM (active) and the max response, negative = inhibition was -19.6% (inactive).

Consider `CCOC(=O)N1CCN(C(c2cccnc2)c2ccc3cccnc3c2O)CC1` (centres undefined), for which the Potency is 39.8 µM (active).

Consider `COc1cc(/C=C2/C(=O)NN(c3ccc(F)cc3)C2=O)cc([N+](=O)[O-])c1O`, for which the max response, negative = inhibition is -24.2% (inactive).

Turning to `CCOc1ccc2nc(N3CCC(C(=O)Nc4cc(C)ccc4C)CC3)sc2c1`, the max response, negative = inhibition is -0.819% (inactive).

As to `COc1cc(-c2cc3n(C)c(C)c(CCC(=O)Nc4ccc(F)cc4)c(=O)n3n2)cc(OC)c1OC`, the max response, negative = inhibition was -2.64% (inactive).

Turning to `CCN1C(=O)c2ccccc2S(=O)c2ccc(C(=O)NCc3ccc(F)cc3)cc21` (centres undefined), the max response, negative = inhibition is -17% (inactive).

As for `Cc1c(-c2nsc(NC(=O)c3cccc(Cl)c3)n2)nnn1-c1ccccc1C(F)(F)F`, the max response, negative = inhibition is 1.99% (inactive).

As for `O=C(COC(=O)/C=C/c1cn(-c2ccccc2)nc1-c1cccnc1)Nc1ccc(Cl)cc1Cl`, the max response, negative = inhibition was -8.09% (inactive).

As for `Cc1cccc(N2CCN(C(=O)CCn3c(=O)c4cccn4c4cccnc43)CC2C)c1` (centres undefined), the max response, negative = inhibition is -1.09% (inactive).

As to `Cc1c(C(=O)Nc2cccc(Cl)c2)oc2ccc(S(=O)(=O)N3CCOCC3)cc12`, the max response, negative = inhibition was -9.71% (inactive).

As for `Cc1ccc(-c2nnc3ccc(SCC(N)=O)nn23)cc1`, the max response, negative = inhibition is -9.24% (inactive).

For the compound `c1ccc(-c2cc3c(NCC4COc5ccccc5O4)ncnc3s2)cc1` (centres undefined), the max response, negative = inhibition is 3.5% (inactive).

With `Cc1cccc(C)c1Nc1c(-c2ccccc2O)nc2ncccn12`, the max response, negative = inhibition was 11.5% (inactive) and -13.4% (inactive).

Turning to `CC1OC(OCC2OC(Oc3c(-c4ccc(O)c(O)c4)oc4cc(O)cc(O)c4c3=O)C(O)C(O)C2O)[C@@H](O)C(O)C1O` (some centres undefined), the max response, negative = inhibition was -0.0788% (inactive).

As to `COc1ccc(-c2nc(Cn3c(=O)cc(C)c4c(C)nn(-c5ccccc5)c43)c(C)o2)c(OC)c1`, the max response, negative = inhibition is 3.2% (inactive).

With `CCCCNC(=O)Cn1c(SCc2cccc(Cl)c2)nc2ccncc21`, the max response, negative = inhibition was -15.1% (inactive).

Turning to `C[C@H]1CCC[C@@]2(C)CCCC[C@]12O`, the max response, negative = inhibition is 0.107% (inactive).

With `CC(Sc1nnc2c(n1)C1CCC2(C)C1(C)C)C(=O)Nc1ccccc1` (centres undefined), the max response, negative = inhibition was -21.5% (inactive).

Take `Cn1cccc1/C=C1\SC(=S)N(NC(=O)c2ccc(Cl)cc2)C1=O`: the max response, negative = inhibition was -22.2% (inactive).

With `CC(C)(C)c1ccc(C(=O)NNC(=O)Cc2ccccc2)cc1`, the max response, negative = inhibition was 3.53% (inactive).

For `O=C(CSc1nnnn1C1CCCC1)N1CCCCC1`, the max response, negative = inhibition is 12.7% (inactive).

With `Cc1nn(CC(=O)N2CCN(c3cccc(C(F)(F)F)c3)CC2)c(=O)c2cc3sccc3n12`, the max response, negative = inhibition is -6.46% (inactive).

Turning to `CN1CCN(C(=O)c2ccc(-c3ccc(Br)cc3)o2)CC1`, the max response, negative = inhibition was -9.02% (inactive).

Turning to `Cc1ccc(CS(=O)(=O)CCC(=O)NCc2ccc(F)cc2)cc1`, the max response, negative = inhibition was -16.2% (inactive).

Take `CCOCCCNC(=O)c1cn(CC)c2ccc(S(=O)(=O)N3CCc4ccccc4C3)cc2c1=O`: the max response, negative = inhibition was -6.66% (inactive).

`Cc1ccc(-c2nc(=N)sn2Cc2ccccc2)cc1`: the Potency is 17.8 µM (active).

In the case of `COc1ccc2[nH]c3c(c2c1)CCN(C(=O)CCC1CCCC1)C3c1ccc(F)cc1` (centres undefined), the max response, negative = inhibition was 12.3% (inactive).

Consider `CCOC(=O)c1c(NC(=O)C2(C)Cc3ccccc3C(=O)O2)sc2c1CCCC2` (centres undefined), for which the Potency is 79.4 µM (active).

As to `O=C(NCC1CC1)C1(C(F)(F)F)C/C(=C\CCO)CCCO1` (centres undefined), the max response, negative = inhibition was -6.83% (inactive).

In the case of `O=C(CCN1CCN(C/C=C/c2ccccc2)CC1)Nc1ccccc1Cl`, the max response, negative = inhibition was -1.78% (inactive).

As for `CC(=O)c1cccc(NC(=O)c2cc(C)nn2-c2ccccc2)c1`, the max response, negative = inhibition is -12.6% (inactive).

Consider `CCOc1cc(/C=C(\C#N)C(=O)Nc2ccccc2C)ccc1OCc1cc(=O)n2nc(CC)sc2n1`, for which the max response, negative = inhibition is -13.9% (inactive).

In the case of `CCn1c(SC)nc(O)c(C(c2ccc(OC)c(O)c2)c2c(O)nc(SC)n(CC)c2=O)c1=O`, the Potency is 35.5 µM (active).

Consider `Cc1cc(C)cc(-n2ccnc2SCC(=O)Nc2nc3ccccc3s2)c1`, for which the max response, negative = inhibition is -5.28% (inactive).

As to `CN(Cc1ccccc1)C(=O)c1cc2c(=O)n(C)c3ccccc3c2s1`, the max response, negative = inhibition was -5.87% (inactive).

Regarding `Oc1c(Cl)cc(Cl)c(Cl)c1Cc1c(O)c(Cl)cc(Cl)c1Cl`, the Potency is 44.7 µM (active).

On to `Cc1cc(Cl)ccc1OCC(=O)N(Cc1ccc(N(C)C)cc1)C1CCS(=O)(=O)C1` (centres undefined), for which the max response, negative = inhibition is 9.26% (inactive).

On to `CCCn1c2ccccc2c2cnn(CC(=O)N(CC)c3cc(C)ccc3C)c(=O)c21`, for which the max response, negative = inhibition is 3.02% (inactive).

Turning to `CCCCC(=O)NC(c1ccc(OC)c(OC)c1)c1ccc2cccnc2c1O` (centres undefined), the max response, negative = inhibition was 6.08% (inactive).

For the compound `Cc1nnc(NC(=O)C(c2ccccc2)c2ccccc2)s1`, the max response, negative = inhibition was 13.7% (inactive).

With `COc1ccc(Cl)cc1NC(=O)c1sc2nc3c(cc2c1N)CN(C)CC3`, the max response, negative = inhibition was -1.58% (inactive).

`N#CC1=C(N)Oc2n[nH]c(CSc3ccccc3)c2C12C(=O)Nc1ccccc12` (centres undefined): the max response, negative = inhibition is 12% (inactive).

Regarding `CCn1c(SCC(=O)Nc2sc(C)c(C)c2C#N)nnc1C1CC1`, the max response, negative = inhibition was 1.75% (inactive).

Turning to `Cc1oc(-c2ccccc2)nc1Cn1c(SCc2cccc(C(F)(F)F)c2)nc2cccnc21`, the max response, negative = inhibition is 2.78% (inactive).

On to `COc1ccc(C2C(=O)N(C3CCCCC3)CC(=O)N2Cc2ccccc2Cl)cc1OC` (centres undefined), for which the max response, negative = inhibition is 5.49% (inactive).

Regarding `Nc1ccc2c(c1)C(=Cc1cccnc1)c1ccccc1-2`, the max response, negative = inhibition was -7.1% (inactive).

Turning to `CNC(=O)c1csc(-c2ccccc2)n1`, the max response, negative = inhibition was 4.33% (inactive).

On to `CC(C)[C@@H](NC(=O)OC(C)(C)C)C(=O)NCC1CCC(C(=O)N[C@@H](Cc2ccccc2)C(=O)O)CC1` (some centres undefined), for which the max response, negative = inhibition was -5.18% (inactive).

In the case of `CSc1nc(Nc2ccc(F)cc2)cc(-c2ccccc2)n1`, the max response, negative = inhibition is 5.7% (inactive).

In the case of `CCOc1ccc(S(=O)(=O)Nc2ccc3oc4c(c3c2)CC(C)CC4)cc1` (centres undefined), the max response, negative = inhibition is -17.2% (inactive).

`Cc1ccc(C)c(NC(=S)NCC(c2cccnc2)N2CCOCC2)c1` (centres undefined): the max response, negative = inhibition was -7.85% (inactive).

Regarding `O=C(/C(=C/c1cccc(Cl)c1)c1nc2ccccc2[nH]1)c1ccccc1`, the Potency is 79.4 µM (active).

With `FC(F)(F)c1ccccc1-c1nc(-n2ccnc2)c2ccccc2n1`, the Potency is 50.1 µM (active).

Regarding `COc1cc(C(=S)NCc2ccccc2)cc(Br)c1O`, the Potency is 50.1 µM (active).

In the case of `Cc1cc(NC(=O)c2ccc(-c3ccc(Cl)cc3)o2)cc(-c2nc3ncccc3o2)c1O`, the max response, negative = inhibition is -16% (inactive).

Take `COc1cc(OC)c(C(=O)Nc2ccc(N(C)C)cc2)cc1OC`: the max response, negative = inhibition is -2.21% (inactive).

Turning to `CCOC(=O)C1Sc2[nH]c(=O)sc2C(c2ccc(Cl)cc2)C1C(=O)OCC` (centres undefined), the Potency is 79.4 µM (active).

For the compound `CCOc1ccc(-c2n[nH]c3c2C(c2ccccc2OC)N(c2ccc(Br)cc2)C3=O)cc1` (centres undefined), the max response, negative = inhibition was -27% (inactive).

As for `O=Cc1cn(-c2ccccc2)nc1-c1ccccn1`, the max response, negative = inhibition was 0.792% (inactive).

With `O=[N+]([O-])c1c(NCCO)cc(Sc2nc3ccccc3s2)c2nonc12`, the Potency was 14.1 µM (active).

On to `Oc1c(C(c2ccccn2)N2CCOCC2)ccc2cccnc12` (centres undefined), for which the Potency is 17.8 µM (active).

Turning to `CSc1ccccc1C(=O)Nc1cccc(C(C)=O)c1`, the Potency was 39.8 µM (active).

The values above are taken from PubChem BioAssay AID504847 (National Center for Advancing Translational Sciences (NCATS), 2011).
